Measured values: PubChem BioAssay AID1508600 (Functional Genomics Laboratory (NCATS/FGL), 2020)
In all, about 53,000 sequences went through this assay and about 3,700 (7%) were called active. The full list was thinned out, with actives kept by preference. A number with no mark means an inactive call.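 Rule for the calls: active = gene knockdowns whose robust z-score for IL-1 alpha signal is at least 2 or at most -2, so actives lie on both sides; inactive = the rest.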

test: Components of the Cytosolic LPS Sensing Pathway: Gene Identification via Genome-wide siRNA Screen; settings: RAW264.7 macrophages, IL-1a HTRF, actives lie on both sides, screened at 100 nM (by protocol), cells primed 5 h with Pam3CSK4 first;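 note: robust z of the log signal after scaling to non-targeting control siRNA wells of the plate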
Method in brief: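 Three distinct siRNAs per gene were tested singly at 100 nM in RAW264.7 macrophages. Following Pam3CSK4 priming and 24 hour LipidA transfection, IL-1a secretion was read by HTRF.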

Row | Sequence | z-score
1 | GGUGAUGUCCUAUUUCAAATT against Erp27 | 0.302
2 | GGUGAUGAAAAGAAUUGCATT against Pitrm1 | 0.417
3 | GGAGGAGCUUAGCCCUUUUTT against Bad | 2.28 (active)
4 | GCCACUCGGAGAUUUUUCATT against Slc15a4 | -0.6
5 | GGCUGUUGAACUUAAUCCCTT against Tomm70a | -2.25 (active)
6 | GCUAGGAUUGUUCACAAACTT against Spdef | -0.707
7 | GGACAAGGUCUUUAAUGUUTT against Fbxo3 | -0.263
8 | CCACUAAUAGUCGUAGAAUTT against Dand5 | 0.535
9 | GCCUCAAUGGCACUCAAAUTT against Mdc1 | -0.217
10 | CCGAAUUUCUCCUAUUGGGTT against Olfr106-ps | -0.241
11 | GGACUUUACAGACACUUUUTT against Kdm1b | -1.57
12 | CGGACAAAGGACGAGUGUUTT against Fn3krp | 3.02 (active)
13 | GGCUUCAAACACUUCCUUGTT against Sh2d4b | 0.818
14 | GGCACAUACGCUAUGAAGCTT against Prl2c5 | -0.0959
15 | GGAAAUCGAGCAAAAGACATT against Cep104 | 1.5
16 | GGAAGAAGCAGCAAGAAGATT against Ttc39b | -2.16 (active)
17 | GGAAAUUGUCAGGUCCUACTT against Rad50 | 2.94 (active)
18 | GCGAUCCUCUCUACUUAACTT against Eno4 | -1.49
19 | GCAUUACCAAAAGCAGUCUTT against Lyn | -1.46
20 | GGAUAGUUUGGUAAUGAAATT against Cds1 | -0.748
21 | GGAGAGACCACCCUUUCAGTT against Fahd2a | -0.432
22 | GCCCACGUUUUAAGUCUACTT against Ap1s3 | 3.69 (active)

Row | Sequence | z-score
23 | GGCUUAUUGGAAGAGGACGTT against Ier5 | 0.559
24 | GCAUAAAAAACGAAUAGAGTT against Smc1b | -0.432
25 | GGCAAUGGCACUGAAGUCATT against Olfr994 | -0.0376
26 | GGAAUUCCGAAUAUUCCAGTT against Tsen2 | 1.51
27 | CGAGAGUCUAACCAAGUACTT against Arhgdib | -1.89
28 | GCUAAACACGCUGAAUAUUTT against Phf10 | 0.107
29 | CGCAAGGACCGAUCUGAUGTT against Rnps1 | -2.41 (active)
30 | CCAGCAGCCUUCUAACUAUTT against Hnrnpa2b1 | 2.14 (active)
31 | GCGCAAUAUAGAGUCAUCATT against Rnls | -2.83 (active)
32 | GGCCAGUCCAAAGACCAUCTT against Hsd3b7 | 1.95
33 | GGACCUAAAGUUUCUCUCATT against Ccnc | -0.2
34 | GGAUUCACGAGCAUAAGCUTT against 1700020D05Rik | -1.31
35 | GGUUUCUAUAAAUCUCCCUTT against Eif4b | 0.895
36 | GCUAAAAUAUUAGGGAAGCTT against Timm29 | 0.429
37 | GGUUUCGUUGUUCUUGUUGTT against Ttc33 | 0.55
38 | GGACAAGAAGGAAAAGAAATT against Brd4 | -3.25 (active)
39 | CCCUCAGAUUCAAAAAGUGTT against Krt1 | 0.233
40 | CCAAGAGUUGUCAAUAUAATT against Crisp3 | 0.768
41 | GGCUCCAAUAAAGUGCCUUTT against Elf3 | 1.46
42 | GCGAUGUCAAUCAAUUCUGTT against Gpr37l1 | 0.513
43 | GCUAAUCCAGGACUGUUUATT against Trim14 | -1.66
44 | GGAAGAGAAUCAAGAGCCATT against Lrrc10 | -2.65 (active)

Row | Sequence | z-score
45 | GCUCCAGCUCUGCUUUAAGTT against 4931440P22Rik | 1.28
46 | GGUGUGGACUAUGAUACCATT against Anxa9 | 0.984
47 | GGAGCUUGUGAACACCUUCTT against Nudc | 0.718
48 | GAACGGGUUACCAUGUGGUTT against Xkr9 | 0.546
49 | GGGAUGUUCUUCAAUCCUGTT against Hecw2 | 0.0154
50 | GGUCAAGUGCGAGAAACUCTT against Mafb | -0.016
51 | GCUAACUGCCUUGGGAAGATT against Lyl1 | 2.57 (active)
52 | CCAUUGUGAUCAAGAUAAATT against Cggbp1 | -0.35
53 | GGAACCACACCAUGUGAAATT against Prdm5 | 0.828
54 | GGCUGAAAGAUUGUAUUGATT against Rwdd2b | -0.601
55 | GGAAGACUUGAGAAAUCACTT against Coro1c | 1.24
56 | GCUACUAUGUGCCCUGAUATT against Ms4a7 | -0.458
57 | CGGAUAACAAAAGUAGCAATT against Trp53rka | 0.276
58 | GGAGGAGAUUGUCCAGAAATT against Ecm1 | 1.2
59 | GGUGAUGUAUGUUACGCUGTT against Srsf1 | -0.00436
60 | GGAUGAGAAAUACUUUCGGTT against C8a | 0.126
61 | GCCCAAAAGUAUAAACCAGTT against Peg12 | 0.318
62 | GCGUGGUUUCUGAAUACAUTT against Nt5e | 6.67 (active)
63 | GGACUGUUUACUCAGCUCATT against Slc25a33 | -2.02 (active)
64 | GGUAGAUUAUAGCAAAAUGTT against Ik | -2.23 (active)
65 | GGAAAAAGCACCAUUGUGATT against Gnao1 | -0.819
66 | CCACAGUCUAUUCAAACUUTT against Ncapd3 | -1.12

Row | Sequence | z-score
67 | GGUGUCUCUGAUGAAUCACTT against Syt15 | 1.21
68 | GGUCAUGAAAAUUAAAGCATT against 1110059G10Rik | -2.31 (active)
69 | CCGUAGUAGAGAAAUUACATT against Exoc6 | 0.419
70 | GGGCCAAUAGGAGUUCUUUTT against Tcf20 | 0.285
71 | GGACACAGACACCAAACAATT against Kat2a | -1.71
72 | AAUCUUUUCGUGAAGGCACTT against Zfp948 | 0.84
73 | GGAUGAUAUGGCAUACUUUTT against Fam221a | 0.803
74 | CCCACAACUGCAAAUUGUGTT against Olfr782 | -1.21
75 | GCCACCCACCUAAAAUCAATT against Rcsd1 | -0.216
76 | CAGAAUUCAGAUAAUCUUGTT against Defb22 | 1.06
77 | GCACGAAUCCUUGGAGAAATT against Batf2 | -0.254
78 | GGAGCUGAAGAUCAAGGAGTT against Pkn3 | -0.849
79 | GCCUUUCUUCUGUCAAUGATT against Olfr281 | 2.38 (active)
80 | CCAAGAGCUGAAACAAGAATT against Ankrd12 | -2.01 (active)
81 | GCUAAUGAUACAGAAGUUGTT against Snrpb2 | 0.661
82 | GGAGAACCGUAACAACAACTT against Cacna1a | 0.692
83 | GCUACAAUUGGCCUUAUCUTT against Stpg2 | -3.03 (active)
84 | GGAGAUAACACCGUUACUUTT against Olfr769 | 0.766
85 | GGUAGUGGAGCUGAAUGUUTT against Kctd8 | 0.113
86 | GGACUUAUCUCAUCCAAGATT against Gm9946 | 0.39
87 | GCGCAUCUAUGAAAAAACATT against Cerk | -0.471
88 | GCGCAGGAUGAGAAGUUCUTT against Slc43a3 | 3 (active)

Row | Sequence | z-score
89 | GGACAUCAAGAAGGACAAATT against Ppp2r5d | 0.874
90 | GGCUAAAUAUGUGAUUAGUTT against Maob | -0.311
91 | CCUACAACAGAUGUGCAGCTT against Fam222b | -1.82
92 | GGCACAGACCUCACAGUUATT against Olfr64 | 0.534
93 | GCUUCAGCUCUGAUUAACGTT against Alox8 | -0.233
94 | GGCAAACAUGAAGAGAAGCTT against Hspb8 | 0.0665
95 | GGACCUAAACUGUCAGGAGTT against Eif3g | 0.15
96 | GGAUAAAAUUGCUUUACUGTT against Srek1ip1 | 2.63 (active)
97 | GCAGGUGAGAAAGUAUAAGTT against Mro | -1.09
98 | GGGAUAUCAAAGCAAAAAUTT against Rab8a | -0.578
99 | GGAACUAGCCUUCACUGACTT against Rabggta | 0.931
100 | GGUCGCUACAAGAUGACUUTT against Hapln4 | 0.289
101 | GAUGUACUUGAUAAAGCCUTT against Ugt2b37 | 3.68 (active)
102 | GGAUCUUAUUAUUUGAUCCTT against Mettl15 | -0.671
103 | CCUCAUCGAAUUCGAUACCTT against Arrb2 | -0.181
104 | GCUGCUGGAGUGCAACUAATT against Tradd | 0.391
105 | GGUUAUGAGGCUUAAUAAATT against Atxn7l1 | 0.965
106 | CCCAGAAGGAUCUGCUCUUTT against Defa20 | -2.17 (active)
107 | GGAUCUUACUAUCACCAGCTT against Foxf1 | 1.99
108 | GCGUGCUGUGUAAGAGUGUTT against Gja4 | -2.5 (active)
